# This excerpt belongs to a sample that is enriched for hits.
# Shiga toxin inh: inhibitors of Shiga toxin in Vero cells; inhibition, % at 38.7 µM; AID 2315; actives 9.2% (n = 290,000); Vero cells, Shiga toxin protein synthesis inhibition reporter; in the data active = inhibition mostly above about 28%, no sharp cut-off; inactive = mostly below about 43%; also: 0% is about no effect
# Lassa entry inh: blocks Lassa virus binding to or entry into cells | Lassa virus pseudotype entry inhibition, cell reporter | Potency, µM (series often up to 37.9 µM), without a hit: at the highest dose activity change, negative = inhibition, hits mostly inhibitors | actives 1.2% (n = 300,000) | AID 540256; calls by dose curve; tested in HEK293 cells; also: potency is read from the fitted curve at half-maximal effect; % is scaled to controls: 0 for no effect and ±100 for the full control effect; nearly all actives have a fitted effect of over 50% in size
# CHX counter: affects cycloheximide protein synthesis inhibition readout, counter-screen | cell reporter, cycloheximide protein synthesis inhibition counterscreen | max response, % | actives 12% (n = 300,000); in the data active = max response mostly above about 13%, no sharp cut-off; inactive = mostly below about 14%; also: read at 38.3 µM for the half of the compounds with a filed dose; 0% is about no effect
# Vaccinia Venus: inhibitors of vaccinia virus (Venus reporter); Vaccinia virus Venus reporter expression, fluorescence; Potency, µM (series often up to 36.5 µM), without a hit: at the highest dose activity change, negative = inhibition, hits mostly inhibitors; actives 0.46% (n = 330,000); calls by dose curve; tested in A549 cells; also: potency is read from the fitted curve at half-maximal effect; % is scaled to controls: 0 for no effect and ±100 for the full control effect; nearly all actives have a fitted effect of over 30% in size
# Vaccinia mCherry: inhibitors of vaccinia virus infection (mCherry reporter signal); Vaccinia virus mCherry reporter infection, fluorescence; Potency, µM (titrated, usually from 36.5 µM), without a hit: top-dose activity change, negative = inhibition, most hits filed as inhibitors; actives 0.63% (n = 310,000); AID 720579; calls by dose curve; tested in A549 cells; also: potency is read from the fitted curve at half-maximal effect; % is scaled to controls: 0 for no effect and ±100 for the full control effect; nearly all actives have a fitted effect of over 35% in size
# MARV entry inh: inhibitors of Marburg virus binding or cell entry; Marburg virus pseudotyped entry inhibition, cell reporter; Potency, µM (top dose mostly 37.8 µM), for inactives: at the top dose activity change, negative = inhibition, actives largely listed as inhibitors; actives 1.8% (n = 300,000); calls by dose curve; tested in HEK293 cells; also: potency is read from the fitted curve at half-maximal effect; % is scaled to controls: 0 for no effect and ±100 for the full control effect
# Active calls of the source: *; i = inactive; ? = inconclusive; . = not tested or not shown; [ ] = another dose, or the depositor's remark.
SMILES,Shiga toxin inh,Lassa entry inh,CHX counter,Vaccinia Venus,Vaccinia mCherry,MARV entry inh
O=C(Nc1nc(-c2ccccn2)cs1)Nc1ccc(F)cc1F,85*,?,35*,?,4µM*,?
Nc1c(C(=O)Nc2ccccc2)sc2nc3c(c(-c4ccco4)c12)CCC3,48*,-16%,19*,-24%,?,-15%
CCCOc1ccccc1NC(=O)/C=C/C(N)=O,-3,4%,13*,.,.,-22%
Cc1ccc(/C=C/C2=NN(C)C(=O)CC2)cc1,63*,2%,27*,-21%,-14%,?
CC(=O)Nc1ccc(-c2csc(Nc3cccc(C)n3)n2)cc1,73*,?,50*,-18%,?,-15%
Cc1nc(SCc2ccccc2)n[nH]1,14,.,13*,.,.,.
COc1ccccc1Nc1nc(Cl)nc(NC(C)(C)C)n1,9,-22%,11*,-10%,-13%,?
Cc1cc(C)n2nc(C(=O)OCC(=O)Nc3ccc(F)cc3F)nc2n1,.,?,.,-12%,i,19%
O=C(Nc1ccc(Br)c2ccccc12)c1ccc2ccccc2c1O,44*,.,22*,?,?,.
CC(C)(C)NC(=S)NNC(=O)c1cccc(Br)c1,74*,.,40*,.,.,.
CCc1ccccc1NC(=O)/C(C#N)=C/c1ccc(Sc2ccccc2)o1,9,8%,-1,.,.,-36%
O=C(Nc1ccc(C(F)(F)F)cc1)C1CCCN(c2cnccn2)C1 (stereo unspecified),.,-2%[46.1 µM],.,-11%,3%,5%[46.1 µM]
NC(=O)C(OC(=O)CNC(=O)C1CCCCC1)c1ccccc1 (stereo unspecified),.,.,.,11%,-13%,.
COc1ccc(-c2ccc(C(=O)N3CCc4c(cnc(C)c4CNS(=O)(=O)N(C)C)C3)o2)cc1,.,.,.,-7%,-15%,.
CCc1ccc(NC(=O)CN2C(C(=O)OC)=C(c3ccccc3)c3ccccc3S2(=O)=O)cc1,.,?,.,-16%,-18%,?
CCOc1ccc(N/C=C/C(=O)c2ccc(OC)cc2)cc1,132*,-17%[46.1 µM],20*,-13%,i,19%[46.1 µM]
O=C(C1CC(c2ccc(F)cc2)=NO1)N1CCCc2ccccc21 (stereo unspecified),17,-7%,0,-20%,-18%,?
COc1ccc([C@@H]2C(C#N)=C(C)NC3=C2C(=O)c2ccccc23)cc1,.,.,.,.,.,-23%
CCCCCOC(=O)c1ccc(NC(=O)c2ccco2)cc1,68*,-18%,36*,-8%,-16%,-13%
Cc1cc(C)c(Nc2ncccc2C(=O)O)c(C)c1,-19,0%,-2,-10%,-7%,2%[46.1 µM]
Fc1cccc(CSc2nc(NCCc3ccccc3)c3ccccc3n2)c1,.,-3%[46.1 µM],.,-14%,-14%,.
Cc1ccc(NC2CC(=O)N(CCc3ccccc3)C2=O)cc1 (stereo unspecified),25,?,18*,.,.,?
COc1cccc(NC(=O)CN2CCCN(S(=O)(=O)c3ccc(Br)cc3)CC2)c1,.,-9%[46.1 µM],.,-9%,-17%,-3%[46.1 µM]
COc1ccc(N(C)S(=O)(=O)c2cccc(C(=O)Nc3ccc(OC)nc3)c2)cc1,-1,-27%,-2,.,.,-22%
CCOc1cc(C(=O)NCCc2sc(-c3ccc(F)cc3)nc2C)cc(OCC)c1OCC,.,10%[46.1 µM],.,-8%,6%,.
SMILES,Shiga toxin inh,Lassa entry inh,CHX counter,Vaccinia Venus,Vaccinia mCherry,MARV entry inh
O=C(Nc1ccc2oc(-c3ccccc3)nc2c1)c1ccccc1F,59*,?,20*,-12%,-15%,1%
CCN(CC)C(=O)c1sc(NC(=O)C(C)Sc2nc(-c3ccccc3)cc(C(F)(F)F)n2)c(C(=O)OC)c1C (stereo unspecified),.,-25%[46.1 µM],.,-24%,-5%,?
O=C1/C(=C/c2ccc(O)cc2)SC(=S)N1CC1CCCO1 (stereo unspecified),40*,8%[46.1 µM],36*,85%,?,11%[46.1 µM]
CCOC(=O)c1cccc(NC(=O)N2CCOCC2)c1,-11,-11%[46.1 µM],4,-21%,i,18%[46.1 µM]
CCCCCCCCC[n+]1cccc2c3ccccc3ccc21,-15,2.8µM*,-2,11µM*,.,2µM*
CCCOc1ccc(C(=O)c2nc3c(n2O)CCCCC3)cc1,-9,-6%,-5,.,.,22%
O=C(NN=Cc1ccc(N(CCCl)CCCl)cc1)c1cc(=O)[nH]c(=O)[nH]1,.,?,.,-6%,-7%,?
Nc1nc2ccccc2n1C(=O)c1ccco1,90*,?,55*,-26%,?,?
O=Cc1cn(-c2ccccc2)nc1-c1cc2cc(O)ccc2oc1=O,-9,-21%,-3,.,.,9%
COc1ccc(CCn2c3c(c(=O)[nH]c2=O)C(NC(=O)c2ccc(Cl)cc2)(C(F)(F)F)C(=O)N3)cc1OC (stereo unspecified),.,2%[46.1 µM],.,-4%,-3%,1%[46.1 µM]
CCCN1CCC(=O)N(CCSc2ccc(OC)cc2)CC1,11,.,9,-19%,-26%,.
Cc1nnc(SCC(=O)N(C)C2CCCCC2)s1,34,?,11*,15%,i,?
Cc1cc(C)nc(CCNC(=O)c2cc(COc3ccc(F)cc3F)on2)n1,-8,15%,-4,-6%,i,9%[46.1 µM]
O=C(Nc1ccc(N=Nc2ccccc2)cc1)c1ccccc1Cl,73*,?,27*,?,-13%,?
CS(=O)(=O)N(CC(=O)NCc1ccco1)c1ccc(OCc2ccccc2)cc1,32,?,16,-2%,i,-2%
Cc1ccc(S(=O)(=O)N2CCN(C(=O)CCc3nc4ccccc4c(=O)[nH]3)CC2)c(C)c1,.,?,.,?,-9%,-29%[46.1 µM]
Cc1cc(C(=O)Nc2ccccc2)nn1C(C)(C)C,67*,0%,43*,-8%[7.34 µM],-12%[7.34 µM],6%[46.1 µM]
Cc1cc(C)c(C(=O)c2cccs2)c(C)c1,.,?,.,5%,-13%,1%[46.1 µM]
Cc1ccc2c(CN3CCCCC3)cc(=O)oc2c1,28*,-1%[46.1 µM],21*,-4%,7%,15%[46.1 µM]
COc1ccc(C(=O)N2CCN(c3ccccc3OC)CC2)cc1,84,.,21,.,.,.
O=C(CC1SC(N2CCCC2)=NC1=O)Nc1ccc(C(=O)Nc2ncccc2O)cc1 (stereo unspecified),.,-18%[46.1 µM],.,-27%,-12%,-3%
CNC(=S)Nc1ccc(Nc2ccccc2)cc1,26,1%,20*,.,.,-16%
CC(C)CCNC(=O)C(=O)Nc1ccccc1,162*,-2%,45*,-9%,-6%,-4%[46.1 µM]
O=C(CSc1nnc(C2COc3ccccc3O2)o1)NC1CCCCC1 (stereo unspecified),39,.,20*,-6%,1%,.
Oc1ccccc1/C=N/N1CCCCC1,85*,1%,40*,-6%,-13%,11%[46.1 µM]
Cn1nnnc1N=N/C(=N/Nc1ccccc1)c1ccccc1,45,?,17*,-29%,?,1µM*
CCOC(=O)c1c(NC(=O)c2cc(-c3ccc(Br)cc3)on2)sc(C)c1C,.,-9%[46.1 µM],.,-1%[7.34 µM],-3%[7.34 µM],-4%[46.1 µM]
CCCCCCSc1nsc(NC(C)=O)n1,59*,17%,30*,-8%,-16%[1.46 µM],6%
O=c1[nH]c(CN2CCN(Cc3ccc4c(c3)OCO4)CC2)nc2ccccc12,-10,16%,8.6*,-8%,.,-16%
COc1ncnc2c1ncn2CCCNCC(c1ccccc1)c1ccccc1,.,.,.,-13%,-13%,.

# Source: PubChem BioAssay
